Lamin A splicing: modulators of lamin A splicing; HeLa LMNA splicing GFP/RFP minigene ratio, 48 h; Potency, µM (top dose mostly 46.1 µM), most hits filed as inhibitors; 200,000 compounds, 0.01% hits; AID 1487; active = well fitted inhibition curve with a large enough effect in the signal ratio, with a control signal flat, not every such curve was filed as active; inconclusive = small, poorly fitted or top-dose-only effect, or effect the other way, or a change in a side signal; the % refers to the signal ratio
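Read-out is the ratio of GFP to DsRed2 object intensity, acquired by 488 nm laser-scanning cytometry on HeLa lamin A-EGFP minigene reporter cells. Compound incubation 48 hrs at 37 °C in Opti-MEM with 2% FBS; DMSO 0.5% final.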
RECQ1 helicase: inhibitors of human RECQ1 DNA helicase. RECQ1 DNA unwinding, red fluorescence kinetic read. Potency, µM (highest dose often 57.3 µM), usual class: inhibitors. P46063. 240,000 compounds, 0.54% hits; note: nearly all actives have a fitted effect of over 30% in size
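RECQ1T1 50 nM; forked duplex (20 bp + 30-nt ss tails) 200 nM, ATP 2 mM final; pH 8.0, 2 mM MgCl2, 2.5 ug/ml poly(dI-dC); 15 min compound preincubation; discontinuous kinetic read over 2 h at RT.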
APE1 inh: APE1 (human) endonuclease inhibition. Potency, µM (doses to about 65.8 µM), most hits filed as inhibitors. 350,000 compounds, 0.35% hits. recombinant APE1, TAMRA/BHQ-2 abasic DNA cleavage fluorescence. AID 2517; note: nearly all actives have a fitted effect of over 55% in size
Target sequence (P27695 whole entry, looked up): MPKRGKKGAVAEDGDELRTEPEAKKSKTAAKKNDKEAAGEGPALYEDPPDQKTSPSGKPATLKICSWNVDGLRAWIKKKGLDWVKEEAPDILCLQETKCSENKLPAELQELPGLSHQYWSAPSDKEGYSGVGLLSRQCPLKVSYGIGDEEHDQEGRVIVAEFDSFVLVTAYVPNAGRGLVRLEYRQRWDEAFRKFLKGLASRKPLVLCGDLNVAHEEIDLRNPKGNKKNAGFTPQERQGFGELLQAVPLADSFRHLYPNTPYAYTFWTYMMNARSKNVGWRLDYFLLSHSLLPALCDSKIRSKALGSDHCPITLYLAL
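Incision of a quenched TAMRA/BHQ-2 THF abasic-site duplex (50 nM) by 0.75 nM APE1, after 15 min compound preincubation, measured as fluorescence increase over three 60 s reads. Values normalized to buffer, DMSO and NSC13755 control wells.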
BLM helicase inh: blocks DNA unwinding by human BLM helicase; P54132; recombinant BLM DNA unwinding, fluorescence dequenching; Potency, µM (doses to about 56.1 µM), usual class: inhibitors; 350,000 compounds, 0.2% hits; note: nearly all actives have a fitted effect of over 35% in size
TDP1 block: blocks human tyrosyl-DNA phosphodiesterase 1; Q9NUW8; recombinant TDP1, AlphaScreen DNA substrate cleavage; Potency, µM (top dose mostly 130 µM), hits mostly inhibitors; 350,000 compounds, 0.28% hits; note: nearly all actives have a fitted effect of over 40% in size
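Here, a 5' biotin and 3' phosphotyrosine-FITC DNA oligonucleotide reports Tdp1 activity: intact substrate bridges AlphaScreen beads, while cleavage leaves a 3' phosphate and drops signal. All incubations at room temperature.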
KAT2A inh: inhibitors of human GCN5L2 histone acetyltransferase | Q92830 | GCN5L2 HAT assay, ThioGlo1 CoA-SH fluorescence | Potency, µM (top dose mostly 58.9 µM), hits mostly inhibitors | 390,000 compounds, 0.21% hits
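Free CoA generated was detected with ThioGlo1 (50uM) fluorescence at Ex340nm/Em540nm, read immediately and after 20 min at room temperature. Enzyme, 20 nM in HEPES pH 7.5 buffer, saw compounds 15 min before adding 75uM H3(1-25) peptide and 70uM acetyl-CoA.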
Numbers stand for hits; n = inactive; u = inconclusive; x = no result given; ! = a repeat was not active. Shown are actives, neighbours in structure and some others; about 0.9% of the full set was active somewhere. Unless noted, calls come from the whole dose curve; as a rule, active = well fitted curve in the direction sought with a large enough effect; inconclusive = small, poorly fitted or top-dose-only effect, or another doubt; inactive = no such curve, though single readings can be large; an effect the other way counts as inactive or inconclusive.

SMILES | Lamin A splicing | RECQ1 helicase | APE1 inh | BLM helicase inh | TDP1 block | KAT2A inh
O=C(O[C@@H]1Cc2c(O)cc(O)cc2O[C@@H]1c1cc(O)c(O)c(O)c1)c1cc(O)c(O)c(O)c1 | n | 3.16µM | 0.891µM | n | x | n
O=C1C(Cl)=C(Cl)C(=O)C(Cl)=C1Cl | x | u | 39.8µM | n | x | u
O=c1[nH]c(=S)[nH]c(O)c1N=Nc1ccc(S(=O)(=O)N2CCOCC2)cc1 | x | n | u | n | 20µM | n
CCCCC/C=C\C/C=C\CCCCCCCC(=O)NCCO | x | n | n | n | n | n
O=c1ccc2cc(O[C@@H]3O[C@@H](CO)[C@H](O)[C@@H](O)[C@@H]3O)c(O)cc2o1 | x | x | n | n | x | 22.4µM
CCCCOC(=O)c1ccccc1C(=O)OCc1ccccc1 | x | n | n | x | 40µM! | n
COc1ccc(OC)c(N2C(=O)NC(=O)/C(=C\c3ccc([N+](=O)[O-])s3)C2=O)c1 | n | n | u | 15.8µM | n | u
CN1CCc2cc3c(cc2[C@@H]1O)OCO3 | n | n | n | n | n | 7.94µM
Cc1ccccc1-n1c(O)c(/C=C/C=Nc2ccccc2)c(=O)[nH]c1=O | u | 25µM | n | n | n | n
CCN(CC)c1ccc(/C=C2\C(=O)NC(=O)N(Cc3ccco3)C2=O)cc1 | n | u | u | n | n | n
NC1CCCC[C@H]1N (stereo partly drawn) | x | n | n | n | n | n
ClC1=C(Cl)C(Cl)(C2(Cl)C(Cl)=C(Cl)C(Cl)=C2Cl)C(Cl)=C1Cl | x | u | 11.2µM | n | n | u
CC(C)(C)OC(=O)C(Br)CCBr (stereo not drawn) | x | n | n | n | n | u
CC(C)c1cc2c(c(O)c1O)[C@@]1(C(=O)O)CCCC(C)(C)[C@@H]1CC2 | x | n | n | n | n | n
CNc1ccc(C(=O)CC(O)CCC(C)C2OC(=O)CC(O)CC(=O)CC(O)CC(O)CC(O)CC(O)CC3(O)CC(O)C(C(=O)OC)C(CC(O[C@@H]4O[C@H](C)[C@@H](O)[C@H](N)[C@@H]4O)/C=C/C=C/C=C/C=C/C=C/C=C/C=C/C2C)O3)cc1 (stereo partly drawn) | x | x | n | x | x | x
COP(=O)(OC)c1nc(-c2cccc3ccccc23)oc1NCCc1ccccc1 | u | u | n | n | n | n
CCOc1ccc(C(C)=O)cc1Cc1c(O)[nH]c(=S)[nH]c1=O | x | x | n | n | n | 14.1µM
Cc1ccc(C[N+](C)(C)C)o1 | x | n | n | n | n | 14.1µM!
CN1C(=O)C(=CN2CCN(C(=O)c3ccco3)CC2)C(=O)N(C)C1=S | n | n | n | n | n | n
O=C(Nc1ccc(Cl)cc1)Nc1ccc(Cl)c(Cl)c1 | u | x | n | n | n | n
O=C1NC(=O)C(=C/C=C/c2coc3ccc(Br)cc3c2=O)C(=O)N1 | n | 35µM | u | n | n | n
O=C(O)CBr | x | n | n | x | n | x
COP(=S)(OC)Oc1nc(Cl)c(Cl)cc1Cl | x | n | n | n | n | 20µM
CN(C)c1ccc(N)cc1 | x | n | n | x | n | x
O=C1C(I)=CC(=C(c2cc(I)c(O)c(I)c2)c2ccccc2C(=O)O)C=C1I | x | x | u | 16µM | x | 3.5µM
SMILES | Lamin A splicing | RECQ1 helicase | APE1 inh | BLM helicase inh | TDP1 block | KAT2A inh
CC(C)c1ccc(N2C(=O)NC(=O)/C(=C/C=C/c3ccco3)C2=O)cc1 | n | u | u | n | n | u
Cc1cccc(-n2c(O)c(/C=C/C=Nc3ccccc3)c(=O)[nH]c2=O)c1 | u | n | n | n | n | n
O=S(=O)(Cl)c1ccccc1 | x | n | n | x | n | x
O=c1[nH]sc2cc(F)ccc12 | u | n | n | n | n | 4.5µM
COc1cc(-c2oc3cc(O)cc(O)c3c(=O)c2O)ccc1O | x | n | u | n | n | n
Cc1cc(SCc2sc(-c3ccc(C(F)(F)F)c(F)c3)nc2C)ccc1OCC(=O)O | x | n | n | n | n | 32µM
CC(=O)OCC1=C(C(=O)O)N2C(=O)[C@@H](N)[C@H]2SC1 | x | x | n | x | x | x
CCCCCCCCCCCCCCOS(=O)(=O)O | x | u | n | u | n | 8.9µM
O=C(Nc1ccc(Oc2ccc(Cl)cc2)c(Cl)c1)c1cc(I)cc(I)c1O | x | x | n | u | n | 25µM
CCNC1(c2cccs2)CCCCC1=O (stereo not drawn) | x | x | n | x | x | x
CCCCCCCC/C=C\CCCCCCCC(=O)OC[C@@H](COP(O)(O)=S)OC | x | 25.1µM | u | u | x | 5.01µM

Screening results deposited in PubChem BioAssay by National Center for Advancing Translational Sciences (NCATS).
